# Screens: PubChem BioAssay, National Center for Advancing Translational Sciences (NCATS)
# SARS PLP yeast: SARS-CoV PLP inhibition in yeast; hit rate 0.19% among 330,000; Potency, µM (highest dose often 32.9 µM), inactives show at the highest dose activity, positive = growth rescue, hits mostly activators; S. cerevisiae expressing SARS-CoV PLpro, growth rescue; calls by dose curve; further: 0% is about no effect; nearly all actives have a fitted effect of over 55% in size
# Sm TGR inh: blocks Schistosoma mansoni thioredoxin glutathione reductase | Q962Y6 | purified TGR, DTNB reduction, TNB absorbance 405 nm | Potency, µM (series often up to 114 µM), for the others: top-dose activity change, negative = inhibition, usual class: inhibitors | hit rate 3% among 360,000 | AID 485364; active means well fitted inhibition curve with a large enough effect; inconclusive means small, poorly fitted or top-dose-only effect; inactive means no such curve, though single readings can be large or run the other way; further: on the % scale 0 is the no-effect control and ±100 the full control effect; nearly all actives have a fitted effect of over 60% in size
#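 Kinetic colorimetric format: TGR-catalysed, NADPH-driven DTNB reduction monitored via TNB absorbance. Enzyme dispensed at 20 nM; compound exposure 15 min at room temperature before reaction start.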
# Numbers without * were called inactive; ? = inconclusive; / = not tested or not shown; [ ] = dose if it differs, or a comment. Hits are enriched below; roughly 3% of the tested compounds scored in any of these assays. Potency means the concentration at half of the fitted maximal effect.
SMILES,SARS PLP yeast,Sm TGR inh
CCS(=O)(=O)c1c([N+](=O)[O-])ncn1C,-2%,0.63µM*
CC(C)c1nnc(NC(=O)CCC(=O)NCc2ccccc2Cl)s1,5%,-30%
O=C(CCn1c(=O)oc2cc(Cl)ccc21)Nc1ccc(O)cc1,-1%,1%
COc1ccc(-c2ccc(NS(=O)(=O)c3cc(C)c(C)cc3C)cc2)nn1,/,9%
O=[N+]([O-])c1ccc2c(c1)nc1n2CCCCC1,2%,0%
Cc1ccc(C(=O)N2CCN(c3cccc(Cl)c3)CC2)cc1-n1c(C)nc2cccnc21,/,6%
CCOC(=O)C1CCN(S(=O)(=O)c2cccc3nonc23)CC1,7%,0%
Cc1cc(NC(=O)c2cc(-c3ccc(Cl)cc3)on2)n(-c2ccccc2)n1,/,1%
CC(C)(C)C1CCc2sc(C(=O)NNC(=O)CCl)cc2C1 (stereo not drawn),?,11µM*
Cc1ccc(N2C(=O)NC(=O)/C(=C/C=C/c3ccco3)C2=O)cc1,-14%,?
CCOc1ccccc1-c1n[nH]c(=S)o1,1%,2%
Nc1nc(Nc2ccccc2F)sc1C(=O)c1ccc(Cl)cc1,/,11%
Cc1sc2nc3c4ccccc4c(NCc4ccco4)nn3c(=O)c2c1C,-1%,50µM*
O=C(CNC(=O)c1ccco1)OCc1cccc(Cl)c1,2%,45µM*
CCOc1ccc(C(=O)Nc2ccccc2OCc2cc(=O)n3ccccc3n2)cc1,/,-6%
COc1ccc(-c2cc(OC)c3c(C)oc(C)c3c(=O)c2)cc1OC,-27%,50µM*
Cn1cnc([N+](=O)[O-])c1Cl,-1%,4µM*
CCCCn1c(C)cc2c(c1=O)[C@H]1O[C@](CCCC)(Cc3c1ccc1ccccc31)O2,1%[6.58 µM],-27%[22.9 µM]
Cc1sc(NC(=S)NC(=O)c2ccc(C(C)(C)C)cc2)c(C#N)c1C,4%,0%
COc1ccc(CNC(=O)c2ccc3c(c2)CCN3S(=O)(=O)c2ccc(Cl)cc2)cc1,/,-1%
Cc1c(Cl)cccc1-n1ncc(C(=O)Nc2ccc3c(c2)OCCO3)c1C1CCN(C(=O)OC(C)(C)C)CC1,/,-6%
COc1ccc(CCNC(=O)c2ccc3c(c2)c(C)c(C)n3Cc2ccc(F)cc2)c(OC)c1OC,/,18%
CC1=C(n2nnc3ccccc32)C(c2ccccc2)C(C#N)=C(N)O1 (stereo not drawn),4%,35µM*
Cc1ccc(NC(=O)CSc2nc3nccnc3c(=O)n2CCc2c[nH]c3ccccc23)c(C)c1,/,1%
Cc1ccc(-c2nc3nc4ccccc4nc3n2Cc2ccco2)cc1,-2%,18µM*
SMILES,SARS PLP yeast,Sm TGR inh
COC(=O)c1sc(NC(=O)c2ccoc2C)nc1C,-27%,1%
O=C(CSc1ccc(-c2ccco2)nn1)Nc1ccc(F)cc1,-6%,?
CC1CCc2c(sc(NC(=O)c3cc(-c4ccc(Br)cc4)on3)c2C(N)=O)C1 (stereo not drawn),/,-11%
COc1ccccc1C1C=C(c2ccc(C)cc2)Nc2nnnn21 (stereo not drawn),-9%,-3%
CC1C/C(=C/c2ccccn2)C(=O)/C(=C/c2ccccn2)C1 (stereo not drawn),-4%,16µM*
CCSc1oc(-c2cccs2)nc1S(=O)(=O)c1ccccc1,12%,-31%
COc1ccc(NC(=O)C2C3C=CC(C3)C2C(=O)O)cc1 (stereo not drawn),0%,-17%
Cc1ccc[n+](CC(=O)Nc2c(Cl)cc(Cl)cc2Cl)c1,-1%,3%
O=C(CSc1nccn1Cc1ccc(Cl)cc1)Nc1ccc2c(c1)OCCO2,/,-2%
COc1cccc(CNC(=O)c2sc3nc4n(c(=O)c3c2C)CCC4)c1,/,5%
O=C(c1ccco1)N1CCN(c2ccc([N+](=O)[O-])cc2F)CC1,-3%,35µM*
CNc1c([N+](=O)[O-])ncn1C,-6%,5%
CCC(=O)N1CCc2cc(S(=O)(=O)NCCC(=O)Nc3ccc(OC)c(OC)c3)ccc21,/,2%
Cc1cccc(NS(=O)(=O)c2c(C)nc3sccn3c2=O)c1C,/,-6%
CCC1CCCCN1C(=O)CCc1nnc(Cc2c[nH]c3ccccc23)o1 (stereo not drawn),-1%,25µM*
Cc1ccc(C)c(S(=O)(=O)c2nnn3c2nc(NC(C)C)c2sccc23)c1,/,0%
CCCC(=O)Nc1ccc(-c2csc(N/N=C\c3ccncc3)n2)cc1,-1%,18µM*
Cc1ccc2nc(SCC(=O)NCc3ccco3)c(C)cc2c1,14%,40µM*
CC(C)Sc1ncc(Cl)c(C(=O)N(Cc2ccc(N(C)C)cc2)C2CCS(=O)(=O)C2)n1 (stereo not drawn),/,-6%
CCOc1ccc(C(=O)N2CCC(c3nnc(-c4ccccc4OC)o3)CC2)cc1,/,-8%
Cc1cc(C)cc(NC(=O)c2cc(S(=O)(=O)N3CCc4ccccc43)cn2C)c1,/,-7%
Cc1noc(/C=C/c2ccco2)c1S(=O)(=O)N1CCC(C(=O)N(C)Cc2ccccc2)CC1,-5%,13µM*
CSc1nnc(NC(=O)c2nc(S(=O)(=O)Cc3ccccc3F)ncc2Cl)s1,4%,28µM*
COc1ccc(-c2noc(-c3ccc(N4CCN(c5ccc(OC)cc5)CC4)c([N+](=O)[O-])c3)n2)cc1,/,-3%
O=C(N/N=C/c1ccc2c(c1)OCO2)c1cc(-c2ccco2)nc2ccccc12,3%,-20%
SMILES,SARS PLP yeast,Sm TGR inh
CCC(c1c(C)[nH]oc1=O)c1c(C)[nH]oc1=O,2%,25µM*
Cc1ccc(S(=O)(=O)N2CCCNCC2)cc1,2%,16µM*
CCOc1ccccc1NC(=O)c1sc2nc3n(c(=O)c2c1C)CCCCC3,/,0%
COc1c(O)cc2c(c1O)C1OC(CO)C(O)C(O)C1OC2=O (stereo not drawn),/,0%
CC(=O)N1CCC2(CC1)C(C#N)=C(N)OC1=C2C(=O)CC(C)(C)C1,-2%,-8%
CNC(=O)c1cn(-c2ccccc2)c(=O)c2ccccc12,-2%,12%
Cc1ccc2cc3c(NC(=O)c4ccco4)nn(C)c3nc2c1,-5%,50µM*
CC(=O)c1ccc(S(=O)(=O)N2CCCC2)cc1,3%,45µM*
CC1Oc2ccccc2N(Cc2cccc(F)c2)C1=O (stereo not drawn),9%,89µM*
Cc1ccccc1NC(=O)C1CC(=O)n2ncnc2N1 (stereo not drawn),-8%,35µM*
COc1ccccc1N1CCN(C2=CC(=O)CCC2)CC1,4%,?
CC(C)(C)OC(=O)c1c(N)n(Cc2ccco2)c2nc3ccccc3nc12,14%,28µM*
O=C(/C=C/c1ccc(Cl)cc1)Nc1nccs1,1%,-10%
Nc1nc(C(=O)N2CCOCC2)nn1C(=O)c1ccc(Cl)cc1,13%,35µM*
CCOC(=O)c1ccc(NC(=S)N2CCN(CCN=CC3=C(O)CC(C)(C)CC3=O)CC2)cc1,2%,1.1µM*
CCc1ccc(S(=O)(=O)N(C(=O)c2ccncc2)c2ccc(OC(=O)c3ccncc3)cc2)cc1,-56%,-16%
